Screening results (PubChem BioAssay)
In the library only some 12% were active in any assay of this set; here they are far more common.
Marburg entry inh – blocks Marburg virus binding to or entry into cells; Marburg virus pseudotyped entry inhibition, cell reporter; Potency, µM (highest dose often 37.8 µM), for the others: at the highest dose activity change, negative = inhibition, most hits filed as inhibitors; 1.8% of 300,000 active; AID 540276; calls by dose curve; tested in HEK293 cells; note: potency is the fitted concentration of half-maximal effect; % is set by controls: 0 for no effect and ±100 for the full control effect
Lassa entry inh – inhibitors of Lassa virus binding or cell entry | Lassa virus pseudotype entry inhibition, cell reporter | 1.2% of 300,000 active | Potency, µM (doses to about 37.9 µM), inactives show top-dose activity change, negative = inhibition, most hits filed as inhibitors; calls by dose curve; tested in HEK293 cells; note: potency is the fitted concentration of half-maximal effect; % is set by controls: 0 for no effect and ±100 for the full control effect; nearly all actives have a fitted effect of over 50% in size
CHX counter – counter-screen hit for Shiga toxin inhibitors, cycloheximide; cell reporter, cycloheximide protein synthesis inhibition counterscreen; max response, %; 12% of 300,000 active; in the data active = max response mostly above about 13%, no sharp cut-off; inactive = mostly below about 14%; note: read at 38.3 µM for the half of the compounds with a filed dose; 0% is about no effect
Shiga inhibitor – inhibitors of Shiga toxin in Vero cells. Vero cells, Shiga toxin protein synthesis inhibition reporter. 9.2% of 290,000 active. inhibition, % at 38.7 µM. AID 2315; in the data active = inhibition mostly above about 28%, no sharp cut-off; inactive = mostly below about 43%; note: 0% is about no effect
* hit, by the source's call; ? = inconclusive; / = no result given; + = active, no number; [ ] = dose if it differs, or a comment.

SMILES | Marburg entry inh | Lassa entry inh | CHX counter | Shiga inhibitor
Cc1ccnc(NC(=O)CNC(=O)c2sc3ccccc3c2Cl)c1 | 5% | -24% | / | /
Cc1ccc(S(=O)(=O)N2CCN(c3ccc(C(F)(F)F)cc3[N+](=O)[O-])CC2)cc1 | 8.9µM* | ? | 9 | 29
N/C(=N\c1nc2ccccc2o1)NC(=O)c1ccccc1 | 4% | -17% | 46* | 49*
CCN(CC(=O)Nc1ccccc1C(F)(F)F)C(=O)c1ccccc1Cc1ccccc1 | ? | 11µM* | / | /
COc1cc(/C=N\NC(=O)C2CC3C=CC2C3)ccc1O (stereo not drawn) | ? | 6% | 13 | 36
COc1ccc(C2CC23N=C(c2ccccc2)OC3=O)cc1 (stereo not drawn) | ? | -16% | -2 | -3
Cc1cc(/C(N)=N/OC(=O)Nc2ccccc2)no1 | 14% | ? | 24* | 42*
O=C1c2ccccc2C(=O)N1c1cccc(-c2nc3ccccc3o2)c1 | 0% | 12% | 1 | 3
Cc1cccc(C(=O)NC(=S)Nc2ccc3[nH]c(=O)[nH]c3c2)c1 | 0%[46.1 µM] | -3% | 16* | 18
CC(=O)Oc1ccc(C(=O)Nc2cccc(-c3nnc(-c4ccco4)o3)c2)cc1 | 11µM* | ? | 13 | -11
O=C(Nc1ccc2c(c1)CCC2)c1cccs1 | ? | ? | 54* | 62*
COc1ccc(CCNC(=O)C(=O)N2CCCC2)cc1OC | ? | ? | 0 | -6
O=C(N/N=C/c1ccc2c(c1)OCO2)c1sc2cc(Cl)ccc2c1Cl | -1% | -4% | 6 | -11
O=C(c1ccccc1)c1ncc[nH]1 | 2%[46.1 µM] | 16%[46.1 µM] | 19* | 36
Cc1ccc(NC(=O)C2C3C=CC(O3)C2C(=O)O)cc1C (stereo not drawn) | 0%[46.1 µM] | 8%[46.1 µM] | 52* | /
N#Cc1nccnc1S(=O)(=O)c1cccs1 | -35% | 1% | -2 | 2
CCc1ccc(OCC(=O)NC(=S)Nc2ccc(F)cc2)c(Br)c1 | 4% | 8% | 3 | -5
Cc1ccc(NC(=O)C2CCN(S(=O)(=O)c3c(C)noc3C)CC2)c(C)c1 | 21%[46.1 µM] | -12%[46.1 µM] | / | /
Cc1csc(NC(=O)c2ccc(C)o2)n1 | ? | ? | 59* | +
Cc1oc(-c2ccc3c(c2)OCCO3)cc1C(=O)O | ? | 1.1µM* | -9 | -33
O=S(=O)(O)c1nc2ccccc2[nH]1 | / | / | -2 | 4
O=C(NCCc1ccc(Cl)cc1)c1cccnc1 | 5% | -2% | 21 | 14
Cc1ccc(NC(=O)Cn2c(-c3cncs3)nc3ccccc32)c(Br)c1 | -13%[46.1 µM] | 1%[46.1 µM] | / | /
Oc1ccc(N=Nc2c(O)ccc3ccccc23)cc1 | ? | ? | 32* | -36
COc1ccc(/C=C(/NC(=O)c2cccc([N+](=O)[O-])c2)C(=O)O)cc1OC | 19%[46.1 µM] | -2%[46.1 µM] | 5 | -9
SMILES | Marburg entry inh | Lassa entry inh | CHX counter | Shiga inhibitor
NS(=O)(=O)c1ccc(N=Nc2ccc(=O)[nH]c2O)cc1 | 4% | 11% | 10 | 13
O=C(Nc1ccccc1N1CCOCC1)c1ccc(N2CCOCC2)c([N+](=O)[O-])c1 | -3%[46.1 µM] | -21%[46.1 µM] | 1 | 15
O=c1c2cc(N3CCOCC3)ccc2[nH]c(=S)n1Cc1ccccn1 | 12% | -3% | 17* | +
O=C(NNc1c2ccccc2nc2ccccc12)c1ccc(O)cc1O | -25% | -8% | 14 | 17
CCOc1ccc(C(=O)/C=C/c2cn(CN3CCN(C)CC3)c3ccccc23)cc1 | -25% | -5% | 31* | 61*
CON(C)C(=O)Nc1ccc(Br)cc1 | / | / | 27 | 10
O=C(Nc1ccccc1Cl)c1ccc2ccccc2c1 | / | / | 21 | 11
COC(=O)c1c(NC(=O)C2C3CCC(C3)C2C(=O)O)sc2c1CCCCC2 (stereo not drawn) | 1%[46.1 µM] | 11% | 13 | 51*
COc1ccc2nc(NC(=O)c3ccc(-c4cccc([N+](=O)[O-])c4)o3)sc2c1 | / | / | 10 | 31
O=C(COC(=O)c1ccccc1NC(=O)c1ccco1)NCCC1=CCCCC1 | 8% | ? | 30* | 108
COc1ccc(C2=NN(c3ccccc3)C(c3ccc(OC)c(OC)c3)C2)cc1 (stereo not drawn) | / | / | 20* | 46*
CC(=O)Nc1ccc(C(=O)Nc2ccc3c(c2)N(C2CCCC2)C(=O)c2ccccc2S3)cc1 | / | 6.3µM* | / | /
COc1ccccc1C(=O)Nc1ccc2nc3n(c(=O)c2c1)CCCC3 | / | / | 2 | 23
COc1ccc(C(C)C)cc1S(=O)(=O)NC1CCCC1 | / | / | 0 | -3
Cc1ccc(NC(=O)C(c2ccccc2)C2CCCC2)cc1 (stereo not drawn) | -29% | 2% | -1 | -3
O=C(NC12CC3CC(CC(C3)C1)C2)c1ccc(Br)o1 | 2%[46.1 µM] | ? | 7 | -2
O=c1c2cnn(-c3ccccc3)c2ncn1CCc1ccccc1 | -2% | 4% | 23* | 49*
COC1CCCN(C(=O)c2ccc(OC3CCN(S(=O)(=O)N(C)C)CC3)cc2)C1 (stereo not drawn) | -5% | ? | -1 | 9
Cc1cc(-c2ccccc2)nc(N/N=C/c2ccccc2F)n1 | ? | ? | 51* | 52*
Cc1ccc(S(=O)(=O)N(C)c2ccc(C(=O)NCCc3ccccc3)cc2)cc1 | ? | ? | 32* | 62*
Oc1ccc(/C=N/N=C(c2ccccc2)c2ccccc2)c(O)c1O | ? | ? | 18* | 27
Cc1cc(=O)oc2cc(NC(=O)c3ccccc3C(=O)O)ccc12 | 5% | -5% | 22* | 65
C=CCn1c(C)cc(C(=O)CSc2ccc(NC(C)=O)cc2)c1C | -8% | -24% | 43* | 114*
CC(C)NC(=O)c1cc(-c2ccc(Br)cc2)on1 | ? | ? | 49* | 122*
O=C(Nc1cccc(-c2cn3ccccc3n2)c1)c1cccs1 | 3% | 6% | 34* | 61*
SMILES | Marburg entry inh | Lassa entry inh | CHX counter | Shiga inhibitor
CC1=NN(C(N)=S)C(=O)C1N=Nc1cccc(C(=O)O)c1 (stereo not drawn) | ? | -3%[46.1 µM] | 0 | 10
CCS(=O)(=O)c1ncc(Cl)c(C(=O)Nc2ccc(C)cc2)n1 | 7.9µM* | ? | -4 | -12
COc1cccc(C(=O)NC(=S)Nc2ccccc2N2CCCC2)c1 | ? | 2%[46.1 µM] | 17* | 40
CCN(CC)CCCNC(=O)C(C)n1nc(C)c2sc3ccccc3c2c1=O (stereo not drawn) | ? | 1% | -5 | -9
O=C(C1CCCO1)N1CCN(C(=S)Nc2ccc(Cl)c(Cl)c2)CC1 (stereo not drawn) | ? | 10µM* | 3 | 6
COC(=O)c1cccnc1NC(=S)NC1CCCCC1 | 5%[46.1 µM] | 19% | -1 | -13
Cc1c(C(N)=O)cc([N+](=O)[O-])cc1[N+](=O)[O-] | -15% | ? | / | /
Cc1ccc(-c2cc(NC(=O)c3cccc(C)c3)on2)cc1 | 13%[46.1 µM] | 19%[46.1 µM] | / | /
CCc1nnc(NC(=O)c2c(OC)cccc2OC)s1 | 11% | -15% | -2 | 10
Nc1ccc(N2CCN(c3ccccc3)CC2)c(F)c1 | 25%[46.1 µM] | ? | 14* | 57*
COc1ccc(-c2nnc(SCC(=O)Nc3ccc(C)c(Cl)c3)nc2-c2ccc(OC)c(OC)c2)cc1OC | / | -16%[46.1 µM] | / | /
CC(NC(=O)Cn1ncc2c3ccccc3n(Cc3ccc(F)cc3)c2c1=O)c1ccccc1 (stereo not drawn) | ? | 0%[46.1 µM] | / | /
